Experimental data reported in PubChem BioAssay AID493027 (The Scripps Research Institute Molecular Screening Center, 2011).
Screen size: about 2,000 compounds; about 45 (2%) were called active. This is one part of a sample in which actives are shown more often than they occur.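 Rule for the calls: active = inhibition above the screen-wide mean inhibition plus 3 SD (cut at about 44% in these data); inactive = the rest.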

target: Perilipin-1 (Homo sapiens) + 1-acylglycerol-3-phosphate O-acyltransferase ABHD5 (Homo sapiens) (UniProt O60240+Q8WTS1); assay: ABHD5-PLIN1 interaction inhibitors, pilot screen, cell lysate, split luciferase complementation, luminescence, NIH validation set (AID 493027);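 note: 0% = DMSO wells with the 100% control not disclosed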; conditions: split G. princeps luciferase complementation, 4 h; at 7.9 µM, stronger effect = higher value
Sequence (O60240 whole entry, looked up): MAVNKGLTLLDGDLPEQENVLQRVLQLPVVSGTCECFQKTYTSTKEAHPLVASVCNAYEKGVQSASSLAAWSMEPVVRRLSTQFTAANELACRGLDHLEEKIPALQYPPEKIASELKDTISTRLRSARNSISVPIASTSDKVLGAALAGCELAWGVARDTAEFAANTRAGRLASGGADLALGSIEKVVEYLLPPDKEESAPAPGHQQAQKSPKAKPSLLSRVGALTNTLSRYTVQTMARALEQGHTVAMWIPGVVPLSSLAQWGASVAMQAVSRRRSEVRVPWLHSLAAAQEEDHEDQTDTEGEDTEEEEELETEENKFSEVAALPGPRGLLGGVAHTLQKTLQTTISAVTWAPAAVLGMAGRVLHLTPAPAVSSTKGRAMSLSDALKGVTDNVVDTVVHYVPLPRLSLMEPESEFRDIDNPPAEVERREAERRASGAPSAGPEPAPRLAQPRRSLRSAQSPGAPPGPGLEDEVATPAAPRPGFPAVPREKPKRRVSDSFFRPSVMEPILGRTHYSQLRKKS
Sequence (Q8WTS1 whole entry, looked up): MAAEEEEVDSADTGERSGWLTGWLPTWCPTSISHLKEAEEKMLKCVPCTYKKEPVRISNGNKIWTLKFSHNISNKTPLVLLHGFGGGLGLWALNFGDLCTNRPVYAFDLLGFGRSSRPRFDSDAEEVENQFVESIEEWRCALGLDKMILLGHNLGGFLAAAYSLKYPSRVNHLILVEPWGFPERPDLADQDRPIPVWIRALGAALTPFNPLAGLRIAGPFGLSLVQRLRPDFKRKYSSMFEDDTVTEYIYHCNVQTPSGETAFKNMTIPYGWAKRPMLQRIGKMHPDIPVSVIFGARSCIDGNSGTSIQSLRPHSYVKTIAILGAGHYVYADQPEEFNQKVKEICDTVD

inhibition, inactive:
O=C(CCCCCCCC(=O)c1ccccc1)c1ccccc1 -5.61%
COc1ccccc1C(CC(=O)Nc1ccccc1C)c1ccc(OC(C)C)cc1 (stereo not drawn) 0.34%
COc1cccc2cc(-c3ccccc3)c(=O)oc12 -3.48%
COc1cc2c(cc1OC)/C(=C/c1ccc(Cl)cc1)C(=O)OC2 27.4%
COc1cc2cc(C)nc(Cc3cccc4ccccc34)c2cc1OC 16.5%
N/C(=N\OC(=O)/C=C/c1ccccc1)c1ccc(Br)cc1 -13%
COc1cccc(OCc2cc(C3Nc4ccccc4C(=O)N3Cc3ccco3)ccc2OC)c1 (stereo not drawn) 42.9%
COCCn1c(SCCOc2ccccc2)nc2ccccc2c1=O -7.89%
COc1ccccc1NC(=O)C12CCC(C)(C(=O)C1)C2(C)C (stereo not drawn) -0.67%
CCOC(=O)N1CCN(Cc2nc(Cc3cccc(F)c3)no2)CC1 -1.53%
CCc1cc2c(=O)c(-c3nc(C)cs3)coc2cc1OC(C)C(=O)NCCO (stereo not drawn) -3.43%
Cc1ccc2[nH]c3c(c2c1)CN(C)CC3 -2.27%
COc1ccc(CNCCC(c2ccc(F)cc2)c2ccc(OC(C)C)cc2)cc1OC (stereo not drawn) -6.56%
COc1ccc(C2OC[C@H]3O[C@H](O)[C@H](NC(C)=O)[C@@H](O)[C@@H]3O2)cc1 (stereo partly drawn) -8.14%
Cn1cc(/C=C/C(=O)c2ccccc2)c2ccccc21 13.9%
Cn1cc(CN2CCCC(CO)(Cc3cccc(Cl)c3)C2)cn1 (stereo not drawn) -10.7%
COc1cccc(-n2c(C)c3c(OC)cccc(=O)c3c2C)c1 12%
C[C@H]([C@@H](N)C(=O)N[C@@H](C(=O)O)[C@@H]1O[C@H](n2ccc(=O)[nH]c2=O)[C@@H](O)[C@H]1O)[C@@H](O)c1ccc(O)cn1 8.07%
CC(C)CCC1(CCNC(C)c2cccs2)CCOC(C)(C)C1 (stereo not drawn) -4.9%
COc1ccc(/C=C2\CCc3ccccc3C2=O)c(OC)c1OC -0.86%
NS(=O)(=O)c1cc2c(cc1Cl)NC(C1C[C@H]3C=C[C@@H]1C3)NS2(=O)=O (stereo partly drawn) 0.4%
COc1ccc(NC(=O)C2C(=O)N(CCO)C3(C)CC2c2ccccc2O3)cc1 (stereo not drawn) -10.9%
COc1ccc(-c2nc3c(=O)n(C)c(=O)[nH]c3n2CCc2ccccc2)cc1 -1.13%
CCN1C(=O)C(CC(=O)Nc2ccc(F)cc2)N(Cc2ccco2)C1=S (stereo not drawn) 10.9%
CC(C)C(=O)Nc1c(O)c2ccccc2[nH]c1=O -16.2%
O=C(Nc1cccc(Oc2c(F)c(F)c(F)c(F)c2F)c1)N1C[C@@H]2C[C@@H](C1)c1cccc(=O)n1C2 9%
CC(CCc1ccccc1)NC(=O)/C=C/c1ccccc1 (stereo not drawn) 2.76%
CC(=O)/C=C/c1ccc(C)o1 18.2%
Cc1nc(C)c(C)nc1C -2.64%
CSCCC(NC(C)=O)C(=O)Oc1ccc2c3c(c(=O)oc2c1)CCCC3 (stereo not drawn) 4.14%
COCCCN1C(=O)/C(=C\c2cccs2)C(C(=O)OC)=C1C 3.99%
COc1cc2c(cc1OC)-c1cc(OCc3ccccc3Cl)nc(=O)n1CC2 15.9%
OC(C#CCN1CCCC1)(c1ccccc1)c1cccnc1 (stereo not drawn) 0.07%
COc1ccc(Cc2nc(-c3ccc(Br)cc3)no2)cc1 -12%
CC(=O)Oc1ccc(C(=O)O)cc1OC(C)=O 2.2%
Cn1c(=S)n(C)c2ccccc21 -7.95%
O=C1NC2(Nc3ccccc31)C(=O)Nc1ccc(Br)cc12 (stereo not drawn) 0.88%
Cc1nc(N)nc2c1CCCC2 -5.16%
COc1ccc2oc(=O)c(C(=O)N3CCN(c4ccccc4)CC3)cc2c1 9.05%
COc1ccc(C(=O)Oc2ccc3c(C)cc(=O)oc3c2C(C)=O)cc1 0.69%
O=C(/C=C/c1ccccc1)NC(=O)c1ccccc1O 4.79%
Oc1[nH]c2ccccc2c1N=Nc1ccccc1 -0.17%
O=C(O)CCSc1nc2ccccc2s1 0.7%
O=C1CCCCCN1Cc1ccccc1 -0.49%
COc1ccc(/C=C/C(=O)Nc2ccccc2C(=O)O)cc1OC -6.48%
NS(=O)(=O)c1ccc(CNC(=O)c2cc(-c3ccccc3)nc3ccccc23)cc1 10.2%
c1cc(-c2ccncc2)ccn1 -6.1%
COc1cc2c(cc1OC)CN(Cc1ccc(C)s1)CC2 2.36%
CCOc1ccc2ccccc2c1CNc1nnnn1C -8.53%
CCOC(=O)C1=C(C)NC(C)=C(C(=O)OC)C1c1cccc([N+](=O)[O-])c1 (stereo not drawn) 8.95%
CC(=O)N1CCN2C(=O)C1CCCC(=O)c1cc(C(C)C)ccc12 (stereo not drawn) 0.46%
COc1cc(OC)c(C2C(C#N)=C(N)OC3=C2C(=O)CC(C)(C)C3)cc1OC (stereo not drawn) -0.37%
S=C(NCc1ccccc1)NCc1cccc(CNC(=S)NCc2ccccc2)c1 4.65%
COc1ccc(/C=C2\CCn3c2nc2cc(C(=O)O)ccc2c3=O)cc1OC -6.3%
COc1ccc2cc(C(=O)OC(C)C)sc(=O)c2c1OC 3.53%
CC(=O)N[C@@H](CS)C(=O)O -18.8%
COc1ccc(-c2nc(NC(C)=O)sc2-c2ccc(OC)cc2)cc1 11.4%
O=C1C(Cc2ccccc2)NC(=S)N1c1ccccc1 (stereo not drawn) -13.4%
CC[n+]1c(C)sc2cc(C)ccc21 0.88%
CC(=O)N(CCC(Cc1ccccc1)c1ccco1)Cc1ccco1 (stereo not drawn) 40.8%
O=P(O)(O)CP(=O)(O)O -4.16%
CC(=O)Oc1ccc2occ(/C=N/c3cc(=O)[nH]c(=S)[nH]3)c(=O)c2c1 -1.72%
Cc1ccc(NCCC(=O)c2ccccc2)cc1Cl -2.97%
COc1ccccc1C(=O)c1cc2ccc(O)cc2oc1=O 4.61%
COc1ccc(C2C3C(C)=NN=C3CC(C)(O)C2C(C)=O)cc1 (stereo not drawn) -2.63%
Cc1nc(C(=O)Nc2ccccc2Cl)cc2c1[nH]c1ccccc12 -0.62%
CC[n+]1ccc2cc(OC)c(OC)cc2c1Cc1ccc(OC)c(OC)c1 -12.6%
O=c1cc(CN2CCN(c3cccc(Cl)c3)CC2)c2cc(O)c(-c3ccccc3)cc2o1 1.13%
CC(C)[N+]1(C)[C@@H]2CC[C@H]1CC(OC(=O)C(CO)c1ccccc1)C2 (stereo partly drawn) -5.55%
Cc1cc(C(=O)Nc2ccccc2C(=O)N2CCCCC2)ccc1[N+](=O)[O-] -3.48%
COc1cc(/C=C(\C#N)C(=O)N2CCc3ccccc32)ccc1O 42.5%
CNS(=O)(=O)c1ccc(C)cc1 -13.4%
O=C(N1CCCCC1)C1(c2ccccc2)CCOCC1 -5.12%
CCOc1ccc(CC2CCC(=O)NC2=O)cc1 (stereo not drawn) 3.55%
CCCN1CCC(NC(=O)Nc2ccc(Br)cc2)CC1 -9.54%
COC(=O)c1ccc2c(c1)C(=O)/C(=C/c1ccc(O)cc1)O2 7.53%
O=C(O)CCn1cnc2ccccc2c1=O 3.53%
O=C(Cc1ccccc1)NCC(=O)OCC(=O)c1ccccc1Cl -13.7%
COc1ccc(C(=O)COc2ccc(F)cc2)c(O)c1 -7.26%
COc1ccc(CCNC(=O)c2c(O)c3c([nH]c2=O)CCCC3)cc1 3.26%
O=C(Nc1cccc(Cl)c1)N1CCN2C(=O)c3ccccc3C12c1ccccc1 (stereo not drawn) 6.94%
CC(=O)N(C(C)=O)c1nc2nc(C)cc(C)n2n1 -0.49%
CC(C)=CCCC(C)CN1CCC(N2CCC(C(=O)N3CCCC3)CC2)CC1 (stereo not drawn) -9.96%
N/C(=N\OS(=O)(=O)c1ccc2ccccc2c1)c1cccnc1 0.01%
CSCC[C@H](NC(=O)OC(C)(C)C)C(=O)N1CCC(C(=O)N[C@@H](C)C(=O)O)CC1 -2.64%
O=C(Nc1ccc(Cl)cn1)Nc1ccccc1Cl -3.38%
CC(=O)CCc1oc2ccccc2c1-c1ccccc1 -1.83%
O=C(O)c1ccc(C(=O)C(=O)c2ccccc2)cc1 -8.11%
CCOc1ccc2nc(NC(=O)NC3CCCCC3)sc2c1 -5.14%
COc1ccc(OC)c(-n2c(Cn3c(-c4ccccn4)nc4ccccc43)n[nH]c2=S)c1 -10.2%
C=CCc1ccc(OCC(O)COc2ccc(CC=C)cc2OC)c(OC)c1 -1.62%
COc1ccccc1C(CCN(Cc1ccccc1)C(C)=O)c1ccco1 (stereo not drawn) 9.44%

inhibition, active:
COC(=O)[C@@H](N)CS 65.9%
COc1ccc(CN(CCC(c2ccccc2)c2ccc(OC(C)C)cc2)C(=O)CCl)cc1OC (stereo not drawn) 64.4%
CC1(C)c2ccccc2N2CC(=O)NC21/C=C/c1ccco1 (stereo not drawn) 47.4%
COc1ccc(C2=CC(=O)C=CC2=O)cc1 73.7%
O=C(c1ccco1)N(CCC(c1ccccc1)c1ccco1)Cc1ccco1 (stereo not drawn) 56.6%
COc1ccc2c(c1)C=CC1(O2)N(CCO)c2ccccc2C1(C)C (stereo not drawn) 45.5%
COC(=O)c1cc(-c2ccc(C)o2)nc2ccccc12 78%
COc1ccc(/C=C/C(=O)c2cc3cccc(OC)c3oc2=O)cc1 60.6%
COc1ccc(/C=C\C(=O)c2c(O)ccc3c(C)cc(=O)oc23)cc1OC 62.7%
COc1ccccc1C(=O)Oc1ccc2c(c1)O/C(=C\c1ccncc1)C2=O 45.6%
CC1=CC(=O)c2ccccc2C1=O 44.4%
O=C(Nc1ccc(Oc2c(F)c(F)c(F)c(F)c2F)cc1)OC1CCN2Cc3ccccc3N=C12 (stereo not drawn) 71.9%
CCOc1cc2c3c(c1)C(C)=CC(C)(C)N3C(=O)C2=O 43.5%
COc1ccc(C(=O)/C=C/c2cc(C(=O)O)cc3c2OCOC3)c(O)c1 67.3%
N#C/C(=C/c1ccccc1)C(=O)NCc1ccccc1 53.3%
O=C1ON=C(c2ccc(Cl)cc2)/C1=C/c1ccc(O)cc1 82.8%
